Laboratory results from PubChem BioAssay AID463173 (ICCB-Longwood Screening Facility, Harvard Medical School, 2010).
About 1,700 (3.3%) of roughly 52,000 compounds were called active. Cut-off read from the data, not from the text of the source: active = survival mostly below about 52% (no sharp cut-off); inactive = mostly above about 56%. The sample as a whole holds a higher share of actives than the screen did.

Each compound was assayed on Wild type (assay: growth inhibition of S. aureus wild type versus tarO mutant, primary screen, teichoic acid synthesis inhibitors, RN4220, OD600 (AID 463173)). Details: S. aureus RN4220 wild type/DeltatarO growth, OD600, 18 h, hits give low values, screened at 18.75 µg/mL (by protocol).
In the case of `CCOc1ccccc1N1CC(c2nc3ccccc3n2CCCOc2ccccc2OC)CC1=O` (stereo not given), the survival is reported as 79% (inactive). With `COC(=O)c1ccc(Cn2c(SCC(=O)Nc3ccc(F)cc3)nc3ccccc32)cc1` the survival was 55% (inactive). `CC(=O)Nc1ccc(NC(=O)c2cc3sccc3n2Cc2ccc(Cl)cc2)cc1` was tested, and the survival was 91% (inactive). In the case of `NCCC(=O)N1c2ccccc2Sc2ccc(Cl)cc21`, the survival is reported as 104% (inactive). With `COc1ccc(Cn2c(CNC(=O)Cc3cccc([N+](=O)[O-])c3)nc3cccnc32)cc1` the survival was -6% (active). In the case of `COc1ccc(-c2nnn(CC(=O)N(CC3CCCO3)C(C(=O)NC3CCCCC3)c3cccs3)n2)cc1` (stereo not given), the survival is reported as 103% (inactive). `Cc1ccc(C)c(Cn2c(=O)cc(C)c3c(C)nn(C)c32)c1` was tested, and the survival was 63% (inactive). For `CCCCN1C(=O)C(O)(CC(=O)c2ccc(C)cc2C)c2cc(Br)ccc21` (stereo not given), the survival was 1% (active). In the case of `Cc1ccc(NC(=O)Cn2c(=O)n(Cc3ccco3)c(=O)c3sc4ccccc4c32)cc1C`, the survival is reported as 126% (inactive). For `O=C1N(Cc2ccccc2)c2ccc(Cl)cc2C1(O)c1c[nH]c2ccccc12` (stereo not given), the survival was 53% (inactive). With `CCC(C)(C)NC(=O)C1CCN(S(=O)(=O)c2ccc3c(c2)CCCN3C(C)=O)CC1` the survival was 71% (inactive). For `COc1ccccc1CN1CCNC(=O)C1=O`, the survival was 77% (inactive). `Cc1cc(C)c(NC(=O)Cn2c(=O)n(CCCCC(=O)NCc3ccccc3Cl)c(=O)c3ccccc32)c(C)c1` was tested, and the survival was 106% (inactive). In the case of `CCCCOc1ccccc1Cn1c(=O)sc2ccccc21`, the survival is reported as -4% (active). In the case of `NS(=O)(=O)c1ccc(CCNC(=O)CCn2c(=O)c3cccn3c3cccnc32)cc1`, the survival is reported as 92% (inactive). In the case of `Cc1cc(NC(=O)c2oc3c(c2C)-c2[nH]ncc2CC3)ccc1Br`, the survival is reported as 1% (active). In the case of `CCN1CCN(c2cc(C)c3cc(NC(=O)c4cccc(Cl)c4)ccc3n2)CC1`, the survival is reported as 57% (inactive). `C=CCc1ccccc1OCCSc1nc(-c2ccccc2F)nc2cc(=O)[nH]n12` was tested, and the survival was 80% (inactive). With `CCOc1ccc2nc(NCCCNC(=O)C3CCCO3)c(C#N)cc2c1` (stereo not given) the survival was 105% (inactive). `CCOc1cc(C#N)c(NC(=O)c2ccc(OC)c(S(=O)(=O)N3CCCCC3)c2)cc1OCC` was tested, and the survival was 75% (inactive). In the case of `COc1ccc(NC(=O)CSc2ncc3c(n2)-c2cc(Cl)ccc2N(Cc2ccccc2F)S3(=O)=O)cc1`, the survival is reported as 65% (inactive). With `CSc1nc(C)cc(Nc2cccc(C(=O)O)c2)n1` the survival was 87% (inactive). In the case of `COc1cccc(-n2c(=O)c3c(C)c(C(=O)N(C)C)sc3n(Cc3ccc(F)cc3Cl)c2=O)c1`, the survival is reported as 83% (inactive). For `CCn1c(SCC#N)nnc1-c1ccc(S(=O)(=O)N2CCCC2)cc1`, the survival was 100% (inactive). `CC(C)c1ccc(C2=CC(c3cccc(Cl)c3)n3ncnc3N2)cc1` (stereo not given) was tested, and the survival was -3% (active). For `COc1ccc(CNC(=O)CCc2c(C)nn(-c3ccc(N4CCCCC4)nn3)c2C)c(OC)c1`, the survival was 64% (inactive). With `COc1cc(Cl)c(C)cc1NC(=O)c1cnc2c(-c3cccc(C)c3)c(C)nn2c1C` the survival was 14% (active). With `CS(=O)(=O)NCCc1csc2nc(-c3ccccc3)nn12` the survival was -4% (active). In the case of `CCSc1nsc(NC(=O)Nc2cccc(OC)c2)n1`, the survival is reported as 95% (inactive). `CCCn1c2ccccc2c2cnn(CC(=O)N3CCC(C)CC3)c(=O)c21` was tested, and the survival was 67% (inactive). For `CCc1ccc(CN(Cc2ccco2)C(=O)COc2ccccc2Cl)cc1`, the survival was 85% (inactive). With `COc1ccc(N2CC3=C(C2=O)C(c2ccc(Br)cc2)NC(=O)N3C)cc1` (stereo not given) the survival was 156% (inactive). For `Cc1ccc(C(=O)N2CCN(c3ccccc3F)CC2)cc1NC(=O)c1nsc2ccccc12`, the survival was 87% (inactive). With `COc1ccc(CNc2nc(-c3ccc(OC)c(OC)c3)cc(C(F)(F)F)n2)cc1` the survival was 27% (inactive). With `COc1ccc(C2Nc3ccccc3-n3c(-c4ccccc4)c4c(=O)n(C)c(=O)n(C)c4c32)cc1` (stereo not given) the survival was -3% (active). With `Cc1ccccc1-c1nnc(CN2CCN(c3cc(Cl)ccc3C)CC2)o1` the survival was 86% (inactive). `Cc1cccc(Cn2nnc3c(=O)[nH]c(C4CCN(C(=O)c5ccc(F)cc5)CC4)nc32)c1` was tested, and the survival was 29% (inactive). For `COc1ccc(C2=C/C(=C/c3ccco3)C(=O)O2)cc1`, the survival was 117% (inactive). For `CCc1nc2ccccc2n1CCO`, the survival was 101% (inactive). `Cc1ccc(S(=O)(=O)c2cn(C)c3cc(N4CCCCC4)c(F)cc3c2=O)cc1` was tested, and the survival was 74% (inactive). `CCn1c(N2CCN(C(=O)Nc3ccc(Cl)c(C(F)(F)F)c3)CC2)nc2ccccc21` was tested, and the survival was 0% (active). For `COc1ccc(NS(=O)(=O)c2ccc3[nH]c4c(c3c2)CCCCCC4)cc1`, the survival was -4% (active). `Cc1cccc(Cn2c(CNC(=O)c3ccccc3)nc3ccccc32)c1` was tested, and the survival was 84% (inactive). With `COC(=O)c1c(NC(=O)COc2ccc(C)cc2Br)sc2c1CCCC2` the survival was 44% (inactive). In the case of `COc1ccc(CNC(=O)c2ccc3c(c2)N(C)C(=O)C2CCCCN32)cc1OC` (stereo not given), the survival is reported as 59% (inactive). In the case of `COc1ccc(NC(=O)C2=C(C)Nc3ncnn3C2c2cccn2C)cc1` (stereo not given), the survival is reported as 85% (inactive). With `CC(C)(C)OC(=O)N1CCC(c2c(C(=O)N3CCN(c4ccccn4)CC3)cnn2-c2ccccc2Cl)CC1` the survival was 53% (inactive). For `C/C(=N\Nc1nc2sc3c(c2c2ncnn12)CC(C)(C)OC3)C(=O)O`, the survival was 102% (inactive). For `O=S(=O)(c1ccccc1)c1nc(-c2ccc(Cl)cc2Cl)oc1N1CCCCC1`, the survival was 57% (inactive). In the case of `CN(C)CCCN(C(=O)c1cccs1)c1nc2ccc(F)cc2s1`, the survival is reported as 76% (inactive). In the case of `CCOC(=O)c1cnc2cc(F)c(F)cc2c1Nc1ccccc1O`, the survival is reported as 169% (inactive). `CC(C)C(c1nnnn1Cc1ccccc1)N1CCCc2ccccc21` (stereo not given) was tested, and the survival was 122% (inactive). With `Cc1ccc(C(=O)NCC(c2ccco2)S(=O)(=O)c2ccc(Cl)cc2)cc1C` (stereo not given) the survival was 14% (active). For `CC1Cc2ccccc2N1C(=O)c1cc2sccc2n1Cc1ccc(F)cc1` (stereo not given), the survival was 119% (inactive). `Cc1ccc(NC(=O)CN2C(=O)C(C)(C)c3cc(S(=O)(=O)N4CCCCC4)ccc32)c(Br)c1` was tested, and the survival was 63% (inactive). `CCOC(=O)c1ccc(N2CCN(c3cccc(OC)c3)CC2)c(NC(=O)Nc2ccc(OCC)cc2)c1` was tested, and the survival was -6% (active). `CC1(C)C(=O)N(CC(=O)Nc2ccc(Cl)cc2)c2ccccc21` was tested, and the survival was 59% (inactive). `COc1cccc(N2CCN(C(=O)CCn3nc(C)c(S(=O)(=O)N4CCCC4)c3C)CC2)c1` was tested, and the survival was 76% (inactive). For `Cc1ccc(NC(=O)Cn2c(=O)ccc3cc(S(=O)(=O)N4CCCC4)ccc32)cc1N(C)C`, the survival was 0% (active). For `CCC(Sc1nc(-c2ccccc2F)nc2c1Cc1c(CO)cnc(C)c1O2)C(=O)Nc1cc(C)ccc1C` (stereo not given), the survival was 87% (inactive).
